# Test results: PubChem BioAssay (NCATS)
# Where “and” joins values, the source holds several entries; their conditions need not be identical. Equal values may be shown once. Inconclusive results are not listed. A call without a number means that no potency is given here. Where a structure was tested more than once in an assay, its records may differ in their call. Calls of active or inactive are those of the source. Unless noted, calls come from the whole dose curve.
# Key:
# [1] = Cytotoxicity counterscreen for inhibitors of SARS-CoV-2 cell entry (AID 1645845); note: nearly all actives have a fitted effect of over 50% in size
# Outline: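 After a 15 min room-temperature ATPLite 1step step, luminescence reflected ATP remaining in HEK293-ACE2 cells exposed to compound for 1 h plus 48 h at 37 C, with percent activity set by cell and no-cell controls.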
# [2] = Primary qHTS to identify inhibitors of SARS-CoV-2 cell entry (AID 1645846); conditions: activity change, negative = inhibition: at 57.1 µM (top of the series) unless noted; note: nearly all actives have a fitted effect of over 45% in size; note: potency is the fitted concentration of half-maximal effect
# Outline: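 Luminescence readout (Bright-Glo luciferase) 48 h after pseudoparticle addition. HEK293-ACE2 cells, 1500/well; compound pre-incubation 1 h; Normalized to spike PP and bald PP.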
# [3] = VSVG counterscreen qHTS to identify inhibitors of SARS-CoV-2 cell entry (AID 1645847); note: nearly all actives have a fitted effect of over 65% in size; note: potency is the fitted concentration of half-maximal effect
# Outline: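 HEK293-ACE2 cells (Expi293F stably expressing human ACE2) were pretreated with compound for 1 h at 37 °C, then infected with MLV-based VSV-G pseudotyped particles for 48 h. Luciferase luminescence was normalized to VSV-G PP and bald PP wells.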
# [4] = Primary qHTS for inhibitors of nuclear receptor binding SET domain protein 2 (NSD2) in an isogenic RCH-ACV NSD2 p.E1099K mutant (9B) (AID 1645876; active = well fitted curve in the direction sought with a large enough effect; an effect the other way counts as inactive or inconclusive; note: nearly all actives have a fitted effect of over 70% in size)
# [5] = Primary qHTS for inhibitors of nuclear receptor binding SET domain protein 2 (NSD2) in an RCH-ACV wild type WT cells (2C) (AID 1645877; active = well fitted curve in the direction sought with a large enough effect; an effect the other way counts as inactive or inconclusive; note: nearly all actives have a fitted effect of over 70% in size)
structure (smiles),measurement,setting,value
NC(=O)NO,Potency,[1],inactive
same,Potency,[2],inactive
same,"activity change, negative = inhibition",[2],-10.4%
CCc1c2c(nc3ccc(OC(=O)N4CCC(N5CCCCC5)CC4)cc13)-c1cc3c(c(=O)n1C2)COC(=O)[C@]3(O)CC,Potency,[1],inactive
same,Potency,[2],0.891 µM (active)
same,"activity change, negative = inhibition",[2],-95.5%
same,Potency,[3],0.171 µM (active)
CC(S)C(=O)NCC(=O)O (stereo unspecified),Potency,[1],inactive
same,Potency,[2],inactive
same,"activity change, negative = inhibition",[2],-22.2%
CC1Cc2ccccc2N1NC(=O)c1ccc(Cl)c(S(N)(=O)=O)c1 (stereo unspecified),Potency,[1],inactive
same,Potency,[2],inactive
same,"activity change, negative = inhibition",[2],3.64%
NNc1nncc2ccccc12,Potency,[1],inactive
same,Potency,[2],inactive
same,"activity change, negative = inhibition",[2],83.2% [at 27.1 µM]
O=c1c(O)c(-c2ccc(O)c(O)c2)oc2cc(O)cc(O)c12,Potency,[1],inactive
same,Potency,[2],inactive
same,"activity change, negative = inhibition",[2],-12.3%
COC(c1ccccc1)(c1ccccc1)[C@H](Oc1nc(C)cc(C)n1)C(=O)O,Potency,[1],inactive
same,Potency,[2],inactive
same,"activity change, negative = inhibition",[2],-34.8%
same,Potency,[3],inactive
Cc1cn([C@H]2C[C@H](N=[N+]=[N-])[C@@H](CO)O2)c(=O)[nH]c1=O,Potency,[1],inactive
same,Potency,[2],1 µM (active)
same,Potency,[3],0.429 µM (active)
CO[C@@]12[C@H](COC(N)=O)C3=C(C(=O)C(C)=C(N)C3=O)N1C[C@@H]1N[C@@H]12,Potency,[1],inactive
same,Potency,[2],4.47 µM (active)
same,"activity change, negative = inhibition",[2],-40.7%
CCCc1cc(=O)[nH]c(=S)[nH]1,Potency,[1],inactive
same,Potency,[2],inactive
same,"activity change, negative = inhibition",[2],-37.3%
same,Potency,[3],inactive
C[C@@H](O)[C@H]1C(=O)N2C(C(=O)O)=C(S[C@@H]3CN[C@H](C(=O)N(C)C)C3)[C@H](C)[C@H]12,Potency,[1],inactive
same,Potency,[2],inactive
same,"activity change, negative = inhibition",[2],-22.9%
CC(C(=O)O)c1cccc(C(=O)c2ccccc2)c1 (stereo unspecified),Potency,[1],inactive
same,Potency,[2],inactive
same,"activity change, negative = inhibition",[2],-2.03%
C[C@](N)(Cc1ccc(O)c(O)c1)C(=O)O,Potency,[1],inactive
same,Potency,[2],inactive
same,"activity change, negative = inhibition",[2],-1.67%
CCCC(CCC)C(=O)O,Potency,[1],inactive
same,Potency,[2],inactive
same,"activity change, negative = inhibition",[2],-12.6%
Cn1c(=O)c2c(ncn2CC(O)CO)n(C)c1=O (stereo unspecified),Potency,[1],inactive
same,Potency,[2],inactive
same,"activity change, negative = inhibition",[2],4.29%
CCCc1nc2c(C)cc(-c3nc4ccccc4n3C)cc2n1Cc1ccc(-c2ccccc2C(=O)O)cc1,Potency,[1],inactive
same,Potency,[2],inactive
same,"activity change, negative = inhibition",[2],-3.28%
Nc1ccn([C@@H]2O[C@H](CO)[C@@H](O)C2(F)F)c(=O)n1,Potency,[1],inactive
same,Potency,[2],3.16 µM (active)
same,"activity change, negative = inhibition",[2],-96.3%
same,Potency,[3],0.304 µM (active)
CN(C)C(=O)C(CCN1CCC(O)(c2ccc(Cl)cc2)CC1)(c1ccccc1)c1ccccc1,Potency,[1],inactive
same,Potency,[3],24.1 µM (active)
CC[C@]1(O)C[C@H]2CN(CCc3c([nH]c4ccccc34)[C@@](C(=O)OC)(c3cc4c(cc3OC)N(C=O)[C@H]3[C@@](O)(C(=O)OC)[C@H](OC(C)=O)[C@]5(CC)C=CCN6CC[C@]43[C@@H]65)C2)C1,Potency,[1],inactive
same,"activity change, negative = inhibition",[2],-77.7% and -70.4%
same,Potency,[3],0.0171 µM (active)
COC(=O)C1=C(C)NC(C)=C(C(=O)OCC(C)C)C1c1ccccc1[N+](=O)[O-] (stereo unspecified),"activity change, negative = inhibition",[2],-96.9%
same,Potency,[3],5.41 µM (active)
O=C(O)c1ccc(-n2nc(-c3ccccc3O)nc2-c2ccccc2O)cc1,Potency,[3],24.1 µM (active)
Nc1ncn([C@@H]2O[C@H](CO)[C@@H](O)[C@H]2O)c(=O)n1,Potency,[3],19.2 µM (active)
COC(=O)Nc1nc2ccc(C(=O)c3ccccc3)cc2[nH]1,Potency,[1],inactive
same,"activity change, negative = inhibition",[2],-67.2% and -34.4%
same,Potency,[3],1.52 µM (active)
CC[C@@H]([C@H](C)O)n1ncn(-c2ccc(N3CCN(c4ccc(OC[C@@H]5CO[C@@](Cn6cncn6)(c6ccc(F)cc6F)C5)cc4)CC3)cc2)c1=O,"activity change, negative = inhibition",[2],-23.1%
O=C(O)P(=O)(O)O,Potency,[1],inactive
same,Potency,[2],inactive
same,Potency,[4],inactive
same,Potency,[5],inactive
COC(=O)C1=C(C)NC(C)=C(C(=O)OC(C)C)C1c1cccc2nonc12 (stereo unspecified),Potency,[2],inactive
CN(C)CCCN1c2ccccc2Sc2ccc(Cl)cc21,Potency,[1],inactive
same,Potency,[3],17.1 µM (active)
NC1[C@H]2CN(c3nc4c(cc3F)c(=O)c(C(=O)O)cn4-c3ccc(F)cc3F)C[C@@H]12 (stereo partly specified),Potency,[2],inactive
OCCN1C[C@H](O)[C@@H](O)[C@H](O)[C@H]1CO,Potency,[1],inactive
same,"activity change, negative = inhibition",[2],-28.6% and -30.5%
same,Potency,[3],4.29 µM (active)
COc1cc(Nc2c(C#N)cnc3cc(OCCCN4CCN(C)CC4)c(OC)cc23)c(Cl)cc1Cl,Potency,[2],3.16 µM (active)
COc1c(C)c2c(c(O)c1C/C=C(\C)CCC(=O)OCCN1CCOCC1)C(=O)OC2,Potency,[1],inactive
same,"activity change, negative = inhibition",[2],-45.8%
same,Potency,[3],0.429 µM (active)
O[C@@H](CNC[C@H](O)[C@H]1CCc2cc(F)ccc2O1)[C@@H]1CCc2cc(F)ccc2O1,Potency,[2],22.4 µM (active)
COc1cc([C@@H]2c3cc4c(cc3[C@H](O)[C@H]3COC(=O)[C@H]23)OCO4)cc(OC)c1OC,"activity change, negative = inhibition",[2],-79.7%
COc1cc2c(c(OC)c1OC)-c1ccc(OC)c(=O)cc1[C@@H](NC(C)=O)CC2,"activity change, negative = inhibition",[2],-76.4%
